# TRPM1 prom inh = MITF TRPM1 promoter inhibition in SK-MEL-5 cells; AID 488899; inhibition, % at 12.5 µM; hit rate 0.83% among 330,000; SK-MEL-5 TRPM1 promoter luciferase, 24 h;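 active = mean inhibition across replicates of 60% or more, whatever share of single replicates reaches that level; inconclusive = some that reach 60%, reason not given; inactive = mean inhibition across replicates below 60%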
# LMP1 NFkB inh = Epstein-Barr LMP1 NF-kappaB reporter inhibition | hit rate 0.69% among 350,000 | LMP1-induced NF-kappaB luciferase reporter cells, luminescence | inhibition, % at 12.5 µM; in the data active = inhibition above about 41%; inconclusive = no clear call, values can overlap the other calls
# PGC1a acetyl inh = lowers PGC1a acetylation signal in U2OS cells; AlphaScreen anti-acetyl-lysine; with virally co-expressed GCN5 acetyltransferase; inhibition, % at 15.6 µM; hit rate 0.17% among 350,000;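 active = every replicate shows inhibition of at least 40%; inconclusive = mean inhibition at least 40% but some replicate below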
# LGR2 antag = Drosophila LGR2 receptor signaling inhibition. inhibition, % at 9.99 µM. hit rate 0.35% among 380,000. HEK293 LGR2, CRE-luciferase, bursicon-stimulated, 4 h;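 active = drop in luminescence signal, shown as inhibition above about 50% in the replicate tests, limit read from the data, passing the limit was not always enough; inconclusive = probably only some replicates passing the limit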;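 note: agonist challenge used bursicon conditioned medium at about half maximal strength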
# PAX8 inh HTS = inhibitors of PAX8 transcriptional activity in RMG-I cells | RMG-I TPO-luciferase reporter, SteadyGlo, 24 h | hit rate 1.2% among 360,000 | inhibition, % at 12.6 µM;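 active = mean replicate inhibition at least 60% with every replicate also reaching 60%; inconclusive = only one of the two criteria is met; inactive = mean below 60% and not all replicates reaching 60%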;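 note: luciferase light reporting Pax8 driven TPO promoter activity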
# EWS-Fli inh = EWS/Fli transcriptional activity inhibition. A673 NR0B1-luciferase reporter, viability-normalised. inhibition, % at 12.6 µM. hit rate 0.67% among 350,000. AID 651661;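 active = mean inhibition of at least 50% after viability correction, with every replicate also passing that limit; inconclusive = mean reaches 50% but only one of two replicates passes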;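 note: firefly luciferase signal divided by Alamar Blue viability fluorescence both relative to DMSO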
# DNA binding = binds DNA displacing acridine orange | AID 720586 | AC35, µM (highest dose often 68 µM) | hit rate 2% among 640 | shares compounds with EWS-Fli inh | salmon sperm DNA acridine orange fluorescence polarization;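 active = fitted curve reaches a 35% signal fall AC35 below twice the sample's top valid tested dose, actives reach about 48 µM in these data; inactive = the rest, including activity in the rising direction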;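 note: lower polarization ratio signals compound binding to DNA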
# A number is an active result; . = inactive; ? = inconclusive; / = no result given; ! = not confirmed by another sample. An excerpt weighted towards active compounds, which were near 2.2% of everything screened.
SMILES,TRPM1 prom inh,LMP1 NFkB inh,PGC1a acetyl inh,LGR2 antag,PAX8 inh HTS,EWS-Fli inh,DNA binding
Cc1noc(C)c1NC(=O)Nc1ccc2c(c1)C(=O)N([C@H](C)CO)C[C@@H](C)[C@H](CN(C)S(=O)(=O)c1cn(C)cn1)OCCCC[C@@H](C)O2,/,/,.,.,.,.,/
O=C(C[C@@H]1C[C@H]2c3cc(NC(=O)CC4CC4)ccc3O[C@H]2[C@H](CO)O1)NCc1ccccc1F,/,/,.,.,/,56.0,.
O=C(CNC(=O)Cc1ccccc1)N=Nc1c(O)n(Cc2ccc3c(c2)OCO3)c2ccccc12,.,.,/,.,.,66,.
COCC(=O)Nc1ccc2c(c1)[C@H]1C[C@@H](CC(=O)N(C)C)O[C@H](CO)[C@H]1O2,/,/,.,.,.,.,/
C[C@@H]1CN([C@@H](C)CO)C(=O)c2c(c3ccccc3n2C)-c2ccccc2CO[C@@H]1CN(C)S(=O)(=O)c1cn(C)cn1,/,/,.,.,.,.,/
O=C(COc1ccc2c3c(c(=O)oc2c1)CCCC3)N[C@@H](Cc1ccccc1)C(=O)O,/,.,.,.,/,.,/
COc1ccc(NC(=O)N(C)C[C@H]2Oc3ccc(NS(=O)(=O)c4ccc(Cl)cc4)cc3CC(=O)N([C@@H](C)CO)C[C@H]2C)cc1,/,/,.,.,.,.,/
C[C@H]1CN([C@@H](C)CO)C(=O)Cc2cc(NS(=O)(=O)c3ccc(Cl)cc3)ccc2O[C@H]1CN(C)Cc1ccc(C(F)(F)F)cc1,/,/,.,.,.,.,/
COc1ccc(S(=O)(=O)N2c3ccccc3OCC2CC(=O)O)cc1 (centres undefined),.,.,/,.,.,.,/
O=C1C(=O)N(Cc2cccs2)c2ccccc21,.,.,.,.,.,65.5,.
C[C@@H]1CN([C@@H](C)CO)C(=O)c2cccc(NC(=O)Nc3ccccc3)c2O[C@@H]1CN(C)Cc1ccc(-c2ccccc2)cc1,/,/,.,/,.,78,.
Cc1ccc(S(=O)(=O)N(C)C[C@H]2Oc3c(cccc3N(C)C)C(=O)N([C@@H](C)CO)C[C@@H]2C)cc1,/,/,.,59,.,53,.
Oc1c(Cl)cc(Cl)c2cccnc12,.,.,/,.,.,54.2,.
O=C(C[C@H]1C[C@H]2c3cc(NC(=O)CC4CC4)ccc3O[C@H]2[C@@H](CO)O1)NCc1ccccc1F,/,/,.,.,/,.,/
COCC(=O)Nc1ccc2c(c1)[C@@H]1C[C@@H](CC(=O)NCc3ccc(-c4ccccc4)cc3)O[C@@H](CO)[C@@H]1O2,/,/,.,.,.,60.0,.
C/C=C/c1ccc(C2[C@@H]3CN(C(=O)Cc4ccccc4)C[C@H]2N3)cc1 (some centres undefined),/,/,.,.,.,55!,.
C[C@@H]1CCCCO[C@H](CN(C)S(=O)(=O)c2ccc(Cl)cc2)[C@@H](C)CN([C@@H](C)CO)C(=O)c2cc(NC(=O)c3ccccc3)ccc2O1,/,/,.,.,.,.,/
Cc1noc(C)c1NC(=O)N[C@H]1CC[C@H](CCNC(=O)C2CC2)O[C@H]1CO,/,/,.,.,.,.,/
COCC(=O)Nc1ccc2c(c1)[C@H]1C[C@@H](CC(=O)NCc3ccc(-c4ccccc4)cc3)O[C@@H](CO)[C@H]1O2,/,/,.,.,.,.,/
O=c1oc2cc(O)ccc2s1,.,.,.,/,.,60,.
Oc1cccc(-c2nnc(-c3cccc(O)c3)nn2)c1,.,.,.,83.6,.,72.2,.
CN(Cc1cccc(F)c1)C(=O)CN1CCN(S(=O)(=O)c2ccc3c(c2)OCCCO3)CC1,.,.,.,.,.,.,/
COc1ccc(-n2c(-c3ccccc3)c[n+]3c2CCC3)cc1,.,.,.,.,.,.,/
COc1cc2c(cc1OC)C(C)N(C(=O)c1cc(Cl)nc(Cl)c1)CC2 (centres undefined),.,.,.,.,.,56,.
Cn1cccc1CC(=O)NNC(=S)Nc1ccc(Cl)cc1,.,.,/,.,.,.,/
SMILES,TRPM1 prom inh,LMP1 NFkB inh,PGC1a acetyl inh,LGR2 antag,PAX8 inh HTS,EWS-Fli inh,DNA binding
COc1cccc(CNC(=O)C[C@@H]2C=C[C@H](NC(=O)C3CC3)[C@@H](CO)O2)c1,/,/,.,.,.,.,/
COc1ccc2cc(C(N)=O)/c(=N\NC(=O)c3ccccc3)oc2c1,.,46,.,?,.,71,.
O=C(C[C@H]1CC[C@H]2[C@@H](COC[C@@H](O)CN2C(=O)c2ccccc2)O1)NC1Cc2ccccc2C1,/,/,.,.,.,.,/
CCOC(=O)Cc1ccc(NC(=O)c2ccccc2Br)cc1,.,.,/,/,.,51.6,.
CCOC(=O)c1ccc(N2C(=O)CC(N3CCC(O)(c4ccc(Cl)cc4)CC3)C2=O)cc1 (centres undefined),.,.,.,/,.,/,/
COc1cccc2sc3cc(C#Cc4ccccn4)ccc3c(=O)c12,.,.,.,.,.,.,/
C#CCOCCOCCOCCNc1nc(N2CCN(C(=O)CCCCCCCCCCNC(=O)[C@H](CCCCN)n3cc(CCCC(=O)O)nn3)CC2)nc(N2CCN(C(=O)CCCCCCCCCCNC(=O)[C@H](CCCN=C(N)N)n3cc(C[C@@H](C)CC)nn3)CC2)n1,.,.,/,/,/,/,/
COc1cc2c(cc1OC)C(C)N(C(=O)c1nccnc1C(=O)O)CC2 (centres undefined),.,.,.,.,.,.,/
CCCN1[C@@H]2c3ccc(-c4ccccc4F)c(=O)n3C[C@H]1[C@H](CO)[C@H]2C(=O)NCc1ccccn1,/,/,/,.,.,.,/
FCCCOc1ccc(-c2nccc(-c3ccccn3)n2)cc1,.,.,.,.,.,.,/
Cc1ccc(C(=O)O/N=C(\N)c2ccccn2)cc1,67,79,.,101,105,52,.
CC1(C)Oc2cc3oc(-c4cc(O)cc(O)c4)cc3cc2CC1O (centres undefined),.,.,.,82.5,/,75.8,.
C[C@@H]1CN([C@@H](C)CO)C(=O)c2cccc(NC(=O)Nc3cccc4ccccc34)c2O[C@@H]1CN(C)Cc1ccc(C(=O)Nc2ccccc2N)cc1,/,/,.,.,.,54,.
C[C@@H]1CN([C@H](C)CO)C(=O)c2cccc(N(C)C)c2O[C@@H]1CN(C)Cc1ccc(C(=O)Nc2ccccc2N)cc1,/,/,.,/,.,56,.
COc1ccccc1S(=O)(=O)N[C@H]1CC[C@H](CC(=O)NCc2cc(F)cc(F)c2)O[C@H]1CO,/,/,.,.,.,.,/
c1csc(-c2nc(NCC3CCCO3)c3ccccc3n2)c1 (centres undefined),.,.,.,.,.,.,/
O=c1cc(CN2CCN(Cc3ccccc3)CC2)c2ccc(O)c(O)c2o1,.,.,.,.,.,51.7,.
C[C@@H]1CN([C@@H](C)CO)C(=O)c2cccc(NS(=O)(=O)c3ccccc3)c2O[C@@H]1CN(C)Cc1ccc(C(=O)Nc2ccccc2N)cc1,/,/,.,.,.,51.8,.
Nc1ccc2oc(-c3cc(Br)ccc3Cl)nc2c1,.,.,.,/,/,54,.

# Source: PubChem BioAssay
